Compound activity deposited in PubChem by National Center for Advancing Translational Sciences (NCATS).
Pf Dd2 inh = inhibitors of Plasmodium falciparum Dd2 growth; Potency, µM (top dose mostly 28.9 µM), usual class: inhibitors; actives 4.3% (n = 120,000); P. falciparum Dd2 growth, SYBR Green, 72 h; active means well fitted inhibition curve with a large enough effect; further: nearly all actives have a fitted effect of over 65% in size
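Infected erythrocytes (Dd2, 0.3% parasitemia, 2.5% hematocrit final) are added to compound in RPMI-1640/Albumax II medium, grown 72 h at 37C in low oxygen, then lysed with saponin/Triton-X containing SYBR Green and read by fluorescence.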
Each line names hits and unclear results; the compound was inactive in the other large screens. The full list was thinned out, with hits kept by preference.

O=c1[nH]c(C2CCCN([S+](=O)([O-])c3cccc(C(F)(F)F)c3)C2)nn1-c1cccc(Cl)c1 (stereo unspecified)	none
CC(=O)Nc1ccc(CN2CCC3(CC2)CC(=O)c2ccc(Cl)cc2O3)cc1	none
CCc1ccc(NC(=O)CN2C(=O)NC3(CCC(C)CC3)C2=O)cc1 (stereo unspecified)	none
COc1ccc(NC(=O)O[C@@H]2CO[C@H]3[C@@H]2OC[C@@H]3NS(=O)(=O)c2ccccc2C#N)cc1	none
CCN(CC)CCCNC(=O)CSc1nc2nc(C)c(Cc3c(F)cccc3Cl)c(C)n2n1	none
Cc1ccc(CNC(=O)C2CCN(C(=O)c3nnn4cc(C)[nH]c(=O)c34)CC2)cc1	none
Cn1c(CN2CCCCC2)nc2cc(NC(=O)c3cccc(Br)c3)ccc21	none
COc1ccc(/C=C/C(=O)Nc2nc3n(n2)C(c2ccccc2)C=C(c2ccc(Cl)cc2)N3)cc1 (stereo unspecified)	Pf Dd2 inh 5µM
Cc1ccc(CN2C(=O)[C@@H]3C[C@@H](O)CN3C3(CN(CC(C)C)C3)C2=O)o1	none
Cc1ccc(OC2(C(=O)N[C@H]3CCc4ccccc43)CCNCC2)cc1	Pf Dd2 inh 7.9µM
O=C(c1ccc(C(F)(F)F)cc1)N1CCn2c(nnc2-c2ccccc2)C1	none
COc1ccccc1N1CCN(c2ccc(-c3nc(-c4ccccc4C)no3)cc2[N+](=O)[O-])CC1	none
Cc1cccc(-c2[nH]ncc2CNC(=O)c2cccc(N(C)C)c2)c1	none
O=C(CCc1nc(-c2cccs2)no1)Nc1ccc([N+](=O)[O-])cc1	Pf Dd2 inh 11.2µM
COc1cccc([S+](=O)([O-])N2CCC3(C2)NC(=O)c2ccccc2CO3)c1 (stereo unspecified)	none
COc1ccc(CN2CCN3C(=O)N(C4CCOCC4)C[C@H]3C2)cc1	none
c1ccc(-n2nccc2CN2CCC3(CCNCC3)C2)cc1	none
COc1ccc(S(=O)(=O)N2CC[C@H]3NC(=O)N(c4ccc(C(C)C)cc4)C(=O)[C@H]32)cc1	none
COc1cccc(CNC(=O)c2ccc3oc(=O)n(Cc4ccccc4)c3c2)c1	none
Cc1ccc(SCCN(C)c2cc(C3CC(O)C3)nc(N)n2)cc1 (stereo unspecified)	Pf Dd2 inh 5.62µM
O=C(c1cccc(Cl)c1)N1CCn2c(nn(-c3ccc(F)cc3)c2=O)C1	none
CCOC(=O)c1cc(C)n(CC(=O)N2CCCOCCNC(=O)CC2)c1C	none
Cc1cc(F)ccc1-c1[nH]nc2ncc(-c3ccsc3)nc12	none
Cc1ccc(C(=O)N[C@H]2CO[C@H]3[C@@H]2OC[C@H]3OC(=O)Nc2ccc(C(C)C)cc2)cc1	none
CCNC(=O)N1CC(Oc2cccc(-c3nc(-c4ccccc4)no3)c2)C1	Pf Dd2 inh 1.3µM
COc1cccc(C(=O)N2C(C(=O)NC(C)C)COC23CCN(C(=O)c2ccccc2F)CC3)c1 (stereo unspecified)	none
CCOC(=O)c1nc(Nc2ccc(C(C)=O)cc2)c2ccccc2n1	none
CCn1c2ccccc2c2nnc(SCC(=O)Nc3ccccc3OC)nc21	none
CCCN1CCC2(CCN(C(=O)Nc3ccccc3)CC2)Oc2ccccc21	none
CCOc1ccccc1CN1CCC[C@H]1C(=O)N1CCCCCCNC(=O)CC1	Pf Dd2 inh 6.3µM
COc1ccc(OCC(=O)N2CCC(Cc3nc(-c4ccc(OC)cc4)no3)CC2)cc1	Pf Dd2 inh 11.2µM
CC(=O)NCC(=O)N1Cc2ccccc2CC2(CCN(C)C2)C1 (stereo unspecified)	none
COc1ccc(C[C@H](NC(=O)[C@@H]2C[C@H](NC(=O)Nc3cccc(OC)c3)CN2C(=O)c2cccn2C)C(N)=O)cc1	none
C[C@H]1CCCN1C(=O)c1nnc(COc2ccc(Cl)cc2)n1-c1ccccc1	none
CC(C)C1=NOC2(CCN(C(=O)c3ccc4c(c3)OCO4)C2)C1 (stereo unspecified)	none
Cn1c(Cn2cccn2)nnc1C1CCCN(C(=O)c2cccc(F)c2)C1 (stereo unspecified)	none
CC(NC(=O)C1CCCN(c2cnc3nccnc3c2)C1)c1ccccn1 (stereo unspecified)	none
O=C(c1ccc2c(c1)N(Cc1cccc(F)c1)C(=O)c1ccccc1S2)N1CCCC1	none
O=C(c1cc(C2CC2)nc2onc(C3CCCNC3)c12)N1CCOCC1 (stereo unspecified)	none
CC(C)Cc1cc(CNC(=O)[C@H]2CNC[C@H](C(=O)N3CCCC3)C2)no1	none
CC(C)NC(=O)N(C1CCOCC1)C1CN(S(=O)(=O)c2cn(C)cn2)C1	none
O=C(NCc1ccncc1)C1CN(Cc2cccc(Br)c2)CC12CCOCC2 (stereo unspecified)	Pf Dd2 inh 3.55µM
CCOC(=O)c1ccc(NC(=O)c2ccc3c(c2)N(CC)C2CCCCN2C3=O)cc1 (stereo unspecified)	none
CN(C)S(=O)(=O)N1CCC2(CC1)CC1C(=O)NCCN1C2 (stereo unspecified)	none
CC(C)CNC(=O)C1Cn2cccc2C(=O)N1Cc1ccccc1 (stereo unspecified)	none
COc1ccc(F)cc1-c1ccccc1CN	Pf Dd2 inh 10µM
CCOC(=O)C1CCN(S(=O)(=O)c2cc3c4c(c2)CC(=O)N4CCC3)CC1	Pf Dd2 inh 10µM
O=C(Cc1ccsc1)Nc1cnc(-c2ccccc2)nc1	none
Cc1cc(C)cc(NC(=O)C2CCCN2S(=O)(=O)c2ccc3nc(-c4ccccc4)[nH]c3c2)c1 (stereo unspecified)	none
Cc1ccc(CNC(=O)c2ccc3c(c2)c(C)c(C)n3Cc2ccc(Cl)cc2)o1	Pf Dd2 inh 10µM
Fc1ccc(OC2CNC2)cc1F	none
Cc1ccccc1-n1cc(CN(C)Cc2nc(-c3ccc(C(F)(F)F)cc3)no2)cn1	none
O=C(NCCn1cc(SCc2ccccc2Cl)c2ccccc21)c1cccs1	Pf Dd2 inh 11µM
COCCN1CCC(N2CCN(C(=O)c3ccccc3Br)CC2)C1=O (stereo unspecified)	none
Cn1nc(C(=O)N2C[C@@H](CO)[C@H](c3ccccn3)C2)c2ccccc21	none
Cc1noc(-c2cn(C3CCN(C(=O)c4cc(Cl)ccc4F)CC3)nn2)n1	none
COc1ccccc1C(=O)Nc1ccc(C(O)[C@H]2COCC(=O)N2)cc1 (stereo partly specified)	none
Cc1ccc(-c2c(C)n3c4c(=O)n(C)c(=O)n(C)c4nc3n2-c2cccc(O)c2)cc1	Pf Dd2 inh 10µM
COc1ccc(N2CCN(C3CCCN(CC(N)=O)C3)CC2)cc1 (stereo unspecified)	none
COCCNC(=O)C[C@@H]1c2nc(NC(=O)c3ccnc(Cl)c3)sc2C[C@@H]2[C@](C)(CO)[C@H](O)CC[C@]21C	none
Cn1ncc(N2CCOC(CCNC3CCC4(CCNCC4)CC3)C2)cc1=O (stereo unspecified)	none
O=c1c2ccccc2nc2sc(Nc3cccc(C(F)(F)F)c3)nn12	none
Cc1cccc(Nc2nnc(-c3ccc(C)c(S(=O)(=O)NCC4CCCO4)c3)c3ccccc23)c1 (stereo unspecified)	Pf Dd2 inh 4.47µM
CN(C)c1nc2c(c(=O)[nH]1)CCN(Cc1cccc(F)c1F)CC2	none
CN(C)CCN1CC2(CCCN(C(=O)CN(C)c3ccccc3)C2)CCC1=O (stereo unspecified)	none
COc1ccc(C(=O)N2C[C@@H](Oc3ccccc3)C[C@H]2C(=O)N2CCOCC2)cc1	none
O=C(CCC[C@@H]1[C@H]2CCCN3CCC[C@@H](CN1C(=O)C1(c4ccccc4)CC1)[C@@H]23)NCC1CC1	Pf Dd2 inh 13µM
CCOc1ccccc1NC(=O)CSc1nc2cc(OC)c(OC)cc2c2nc(-c3ccccc3)nn12	none
O=C(OCc1ccccc1)N1CCC(Oc2cnc3c(ccn3-c3cncnc3)c2)CC1	none
COc1ccc(-c2nc3c(C)cccc3cc2CN2CCC(O)CC2)cc1OC	none
